Data taken from PubChem BioAssay (EPA / NIEHS).
Results filed as inconclusive are left out. Activity calls are given as the source filed them. The calls were made as follows: active = hit-call score of the fitted dose curve at least 0.9, where 1 is the maximum; inconclusive = response in the unintended direction; inactive = score below 0.9.

Each compound was assayed against Estrogen receptor (Homo sapiens) + Estrogen receptor beta (Homo sapiens) (UniProt P03372+Q92731) (assay: OT_ER_ERaERb_1440: Odyssey Thera (OT) 24-hour HEK293T Protein-Complementation Assay for Estrogen Receptor-alpha/-beta Homodimer (AID 2283356);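 also: hits raise reporter fluorescence and both agonists and antagonists give an increase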).
Estrogen receptor (Homo sapiens) + Estrogen receptor beta (Homo sapiens), sequence (P03372 whole entry, looked up, the tested form may be a part): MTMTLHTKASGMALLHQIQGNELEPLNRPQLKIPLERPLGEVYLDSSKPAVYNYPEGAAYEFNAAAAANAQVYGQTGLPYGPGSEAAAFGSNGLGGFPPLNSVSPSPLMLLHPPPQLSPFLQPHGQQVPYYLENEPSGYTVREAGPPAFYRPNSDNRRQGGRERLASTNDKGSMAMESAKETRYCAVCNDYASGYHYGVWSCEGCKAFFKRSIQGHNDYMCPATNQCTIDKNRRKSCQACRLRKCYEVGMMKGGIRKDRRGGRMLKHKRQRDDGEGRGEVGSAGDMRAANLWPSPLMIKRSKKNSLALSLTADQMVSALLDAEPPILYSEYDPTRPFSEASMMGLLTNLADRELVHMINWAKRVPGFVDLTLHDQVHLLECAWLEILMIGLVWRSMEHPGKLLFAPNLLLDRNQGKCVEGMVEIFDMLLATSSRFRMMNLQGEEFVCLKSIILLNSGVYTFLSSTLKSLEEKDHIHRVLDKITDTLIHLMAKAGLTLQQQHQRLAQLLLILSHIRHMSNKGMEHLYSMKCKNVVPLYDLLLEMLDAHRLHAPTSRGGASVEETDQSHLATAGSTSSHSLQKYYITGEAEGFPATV
Estrogen receptor (Homo sapiens) + Estrogen receptor beta (Homo sapiens), sequence (Q92731 whole entry, looked up, the tested form may be a part): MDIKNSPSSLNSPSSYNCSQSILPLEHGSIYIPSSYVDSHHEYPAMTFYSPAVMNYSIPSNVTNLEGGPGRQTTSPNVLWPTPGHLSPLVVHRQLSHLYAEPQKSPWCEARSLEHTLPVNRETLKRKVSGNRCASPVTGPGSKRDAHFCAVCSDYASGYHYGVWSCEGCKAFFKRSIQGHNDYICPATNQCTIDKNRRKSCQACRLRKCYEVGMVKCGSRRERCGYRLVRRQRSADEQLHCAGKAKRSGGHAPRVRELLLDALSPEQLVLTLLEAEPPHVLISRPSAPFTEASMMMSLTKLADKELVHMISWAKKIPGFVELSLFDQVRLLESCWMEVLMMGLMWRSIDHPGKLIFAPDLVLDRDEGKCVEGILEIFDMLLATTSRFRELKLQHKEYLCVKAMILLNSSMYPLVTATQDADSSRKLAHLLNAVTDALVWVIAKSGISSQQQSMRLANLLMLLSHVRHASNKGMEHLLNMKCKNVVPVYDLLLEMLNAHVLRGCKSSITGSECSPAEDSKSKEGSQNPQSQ
Method: OT_ER_ERaERb_1440 is a cell-based assay that uses HEK293T, a human kidney cell line, with measurements taken at 24 hours after chemical dosing in a 384-well plate.OT_ER_ERaERb_1440 is one of one assay component(s) measured or calculated from the OT_ER_ERaERb_1440 assay. It is designed to make measurements of protein fragment complementation, a form of binding reporter, as detected with fluorescence intensity signals by Protein-fragment Complementation technology.Data from the assay component OT_ER_ERaERb_1440 was analyzed into 1 assay endpoint. This assay endpoint, OT_ER_ERaERb_1440, was analyzed in the positive analysis fitting direction relative to DMSO as the negative control and baseline of activity. Using a type of binding reporter, measures of receptor for gain-of-signal activity can be used to understand the binding at the pathway-level as they relate to the gene ESR1 and ESR2. Furthermore, this assay endpoint can be referred to as a primary readout, because the performed assay has only produced 1 assay endpoint. To generalize the intended target to other relatable targets, this assay endpoint is annotated to the nuclear receptor intended target family, where the subfamily is steroidal.
Protein-fragment complementation assay, or PCA, is a method for the identification and quantification of protein-protein interactions. In the PCA, the proteins of interest ("bait" and "prey") are each covalently linked to fragments of a third protein (e.g. DHFR, which acts as a "reporter"). Interaction between the bait and the prey proteins brings the fragments of the reporter protein in close proximity to allow them to form a functional reporter protein whose activity can be measured. The OT ER alpha / ER beta assay is a heterodimer PCA of the ligand binding domain (LBD) of ER alpha (amino acids 310-547) and human ER beta (amino acids 263-489) stably expressed in HEK293T cells. […] Fluorescent signal in the basal state of the assay is very low and is primarily punctuate and cytoplasmic. Modulation of this assay is quantified as an increase in mean fluorescence intensity in the nucleus (for agonists) or in the nucleus and cytoplasm (antagonists) relative to vehicle controls, and can be quantified on a high content imaging device or a laser scanning cytometer. The latter instrument is favored for this assay because of the rapid mode of data acquisition, the ability to acquire data from the entire cell population in a well (as opposed to a fraction of the well on the high content devices) and the larger dynamic range typically achieved with this instrument. To assess sensitivity of the ER alpha/ER beta LBD assay to ligand, cells were treated with the ER agonist 17- beta-estradiol (E2) in 10-point concentration- response format for 24 hours and monitored response on a laser scanning plate cytometer (Acumen eX3; TTP Lab Tech).

SMILES | AC50 | outcome
O=C(NC(=O)c1c(F)cccc1F)Nc1cc(Cl)c(OC(F)(F)C(F)C(F)(F)F)cc1Cl (stereo unspecified) | 50.2 µM (active) | 
O=S1(=O)OC(c2cc(Br)c(O)c(Br)c2)(c2cc(Br)c(O)c(Br)c2)c2ccccc21 |  | inactive
N#CCCC(Br)(C#N)CBr (stereo unspecified) | 11.8 µM (active) | 
CC(C)=CC1C(C(=O)OCc2cccc(Oc3ccccc3)c2)C1(C)C (stereo unspecified) |  | inactive
CCCSP(=S)(OCC)Oc1ccc(SC)cc1 (stereo unspecified) | 24.1 µM (active) | 
CCOCn1c(-c2ccc(Cl)cc2)c(C#N)c(Br)c1C(F)(F)F | 12.4 µM (active) | 
O=CCCl |  | inactive
O=C(O)COc1ccc(Cl)cc1 |  | inactive
CC(=Cc1ccccc1)[N+](=O)[O-] |  | inactive
Oc1c(Br)cc(Br)cc1Br |  | inactive
CCC[CH2][Sn]([Cl])([Cl])[CH2]CCC |  | inactive
N#CCC#N |  | inactive
CC(O)(CS(=O)(=O)c1ccc(F)cc1)C(=O)Nc1ccc(C#N)c(C(F)(F)F)c1 (stereo unspecified) | 5.63 µM (active) | 
CCOc1ccc(N)cc1 |  | inactive
O=C(NC(=O)c1c(F)cccc1F)Nc1ccc(Cl)cc1 |  | inactive
CNC(=O)O/N=C/C(C)(C)S(C)(=O)=O |  | inactive
CCCCCCCCCCCCN(C)C | 73.9 µM (active) | 
CC(C)N(C(=O)CCl)c1ccccc1 |  | inactive
CCN(CCO)CCO |  | inactive
Cc1cc(Cl)ccc1OC(C)C(=O)O (stereo unspecified) |  | inactive
O=C(CCl)Nc1ccccc1 |  | inactive
